In the supplement of paper PMC3334620:
In all, about 33,000 sequences were measured (“E-score (-0.5 to 0.5)”: median about -0.043, highest 2% from about 0.37 on). Shown is part of a subset that was picked to be rich in the highest values.

molecular target: T1, Upc2 (UniProt Q12151); assay: PBM E-score (8-mer binding enrichment) (E-score (-0.5 to 0.5)); higher = stronger / more preferred TF binding; details: protein concentration: 200 nM; construct: GST-full length
T1 sequence: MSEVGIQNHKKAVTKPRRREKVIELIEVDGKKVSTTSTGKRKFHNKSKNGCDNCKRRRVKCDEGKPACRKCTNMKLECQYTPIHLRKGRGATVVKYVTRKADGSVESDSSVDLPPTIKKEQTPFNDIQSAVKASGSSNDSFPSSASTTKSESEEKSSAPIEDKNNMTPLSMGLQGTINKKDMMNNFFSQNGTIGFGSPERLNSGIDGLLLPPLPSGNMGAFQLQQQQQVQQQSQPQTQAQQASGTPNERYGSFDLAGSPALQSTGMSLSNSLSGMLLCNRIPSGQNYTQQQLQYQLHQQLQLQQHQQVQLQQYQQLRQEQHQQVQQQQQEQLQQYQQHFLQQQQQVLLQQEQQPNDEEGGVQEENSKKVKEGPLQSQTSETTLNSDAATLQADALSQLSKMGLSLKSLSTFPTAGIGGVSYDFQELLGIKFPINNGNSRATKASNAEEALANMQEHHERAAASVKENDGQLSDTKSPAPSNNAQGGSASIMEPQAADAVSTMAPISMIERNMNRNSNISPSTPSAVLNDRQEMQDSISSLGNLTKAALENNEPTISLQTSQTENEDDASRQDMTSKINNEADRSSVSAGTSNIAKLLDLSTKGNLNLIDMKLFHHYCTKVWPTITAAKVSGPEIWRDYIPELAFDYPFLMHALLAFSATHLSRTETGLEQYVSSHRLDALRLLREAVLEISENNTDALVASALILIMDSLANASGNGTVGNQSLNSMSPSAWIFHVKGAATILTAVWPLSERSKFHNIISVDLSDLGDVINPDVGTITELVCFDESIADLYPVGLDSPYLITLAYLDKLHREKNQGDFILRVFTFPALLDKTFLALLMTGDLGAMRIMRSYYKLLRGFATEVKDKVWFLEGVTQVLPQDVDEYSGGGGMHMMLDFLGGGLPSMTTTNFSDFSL
How it was run: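 For each ungapped eight-base word taken together with its reverse complement, the Universal PBM Analysis Suite assigned an E-score. Binding data came from GST-tagged yeast transcription factors, applied at about 100-200 nM, on universal all-10-mer Agilent arrays made double-stranded by primer extension. Fluorescent anti-GST marked bound protein, and scans were normalised with masliner.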

| Sequence | PBM E-score |
| --- | --- |
| TGTGCGAA | 0.0333 |
| ATTGGTTA | -0.0342 |
| AGAGCCCG | -0.0194 |
| CGTATAGA | 0.48 |
| ACCGTAAG | 0.185 |
| AGGAGCCT | -0.12 |
| CAGAGACA | -0.356 |
| GGGTATAC | 0.255 |
| AGTATGAA | 0.00208 |
| AAAACGAG | 0.316 |
| ACCGTCGT | 0.394 |
| GTCGCATA | 0.375 |
| TAGAACCA | -0.0454 |
| CGTAAAGA | 0.412 |
| ACTTACGC | -0.0998 |
| CGCTACGA | 0.421 |
| CGTTCGGA | 0.265 |
| ACGATCGT | 0.438 |
| AACGAATC | 0.39 |
| AGGTTACG | 0.221 |
| ACTTCGTC | 0.0529 |
| ATTCAAAA | 0.0167 |

| Sequence | PBM E-score |
| --- | --- |
| AGTATATC | 0.0604 |
| AGTAAAGA | -0.212 |
| GTGAGAAC | -0.188 |
| ACGCTTAA | 0.135 |
| ATACGGAA | 0.372 |
| TAAGTAAA | -0.00508 |
| CAGAATTC | -0.03 |
| ACACTACC | -0.098 |
| GAATACGA | 0.439 |
| GGCTCGTA | 0.472 |
| ATCCGAGG | 0.18 |
| CATACGGC | 0.383 |
| GCGTACCA | 0.215 |
| AGTATGGA | -0.128 |
| GGAAGCGA | 0.145 |
| ATCATCTA | -0.0847 |
| AGAGTGCC | -0.209 |
| GCAATCTA | -0.0928 |
| AGTCCAAT | -0.149 |
| CGTTCAAC | 0.382 |
| ATACGGCC | 0.416 |
| AGACGACA | 0.104 |

| Sequence | PBM E-score |
| --- | --- |
| CCTTACTA | 0.029 |
| AGGGAACA | -0.22 |
| ATAAGATA | 0.146 |
| ATACGAAC | 0.472 |
| GTGTACCA | 0.0546 |
| GACGTACA | 0.305 |
| CTAACGAA | 0.287 |
| CGGTATAA | 0.267 |
| AAACCAAA | 0.118 |
| ACTAAACC | 0.0385 |
| ATATATAC | 0.265 |
| AGCGACCT | 0.132 |
| AGTCGCTC | 0.0535 |
| CGTTTATA | 0.45 |
| AAACGGGT | 0.344 |
| ACGATACA | 0.279 |
| ACCACACC | -0.185 |
| CATACGCC | 0.307 |
| CACGTAAC | 0.039 |
| GCTCGTAA | 0.456 |
| GCAACGAA | 0.314 |
| GGGTTCAA | -0.157 |

| Sequence | PBM E-score |
| --- | --- |
| ACGCTAGG | -0.165 |
| AGCGAGGA | 0.144 |
| ACCACTGG | -0.0523 |
| ACGTAAGA | 0.146 |
| AGTTTATA | 0.129 |
| GCACGTTA | 0.182 |
| AGCGAACA | 0.19 |
| GGTCGTAA | 0.421 |
| AGTCAAGG | -0.208 |
| AAGAGTAG | -0.128 |
| TCACGAGA | 0.0145 |
| GCGTTTGA | 0.151 |
| AATGACCC | -0.157 |
| GGTACGGA | 0.355 |
| GTATAAAA | 0.348 |
| CCGTATCC | 0.331 |
| GATACGGC | 0.324 |
| ACGAGCGG | 0.369 |
| GGTGACTA | -0.0935 |
| CAGATTCC | -0.195 |
| CACGGCTC | -0.128 |
| AAGCTGCG | -0.0191 |

| Sequence | PBM E-score |
| --- | --- |
| ATCTCGTC | 0.123 |
| CTATTTAC | 0.104 |
| AGTATATA | 0.282 |
| CCGAACGC | 0.0534 |
| CGATACAA | 0.0776 |
| GGGAGGAA | -0.119 |
| ACGAACAG | 0.314 |
| AAACGGAC | 0.337 |
| CGTTTACA | 0.441 |
| GTGTACGA | 0.479 |
| CTAGGTCA | -0.214 |
| CCAGTTAC | -0.21 |
| CATACGTA | 0.315 |
| ACTATACA | 0.11 |
| CCTAGATA | -0.0107 |
| GATAGAAA | 0.0471 |
| GACGACTA | -0.171 |
| AACGAACG | 0.419 |
| AAGATGGG | -0.219 |
| TCCGAAGA | 0.0352 |
| ACTTATCG | 0.00736 |
| GACGCCAA | -0.0565 |
